# TPT1 inh: inhibitors of Candida albicans tRNA 2'-phosphotransferase TPT1. recombinant caTPT1, FP RNA substrate dephosphorylation. inhibition, % at 5 µM. 300,000 compounds, 0.81% hits. AID 1962;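 active = inhibition above the mean of all tested compounds plus 3 SD, set per screening campaign, cut at about 24% in these data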;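 note: plate controls were DMSO alone for no effect and ferristatin control at 100 nM for full effect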
# IDE cell inh: inhibits human insulin-degrading enzyme in HEK cells. FAbetaB cleavage, fluorescence polarization. 320,000 compounds, 0.41% hits. inhibition, % at 5.59 µM;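 active = percent inhibition above the average of all tested compounds plus 3 SD, set per screening campaign, cut at about 16% in these data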;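 note: IDE supplied by intact live HEK cells; FP after avidin binding of uncleaved biotin substrate so inhibition keeps polarization high; 0% = DMSO wells and 100% = 60 µM reference IDE inhibitor Ii1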
# IDE cell activ: boosts human insulin-degrading enzyme activity in HEK cells. P14735. FAbeta-B cleavage, fluorescence polarization; 0% vehicle, 100% cell-free pure enzyme wells. activation, % at 5.96 µM. 340,000 compounds, 0.073% hits;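 active = activation above the mean of all tested compounds plus 3 SD, set per screening campaign, cut at about 17% in these data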
# Rin1-Abl PPI inh: inhibitors of human Rin1-Abl protein interaction; P00519+Q13671; TR-FRET Rin1/Abl binding, biochemical; inhibition, % at 7.35 µM; 360,000 compounds, 0.4% hits; in the data active = inhibition above about 5%, passing the limit was not always enough
# Calb FLC: C. albicans growth modulation with fluconazole; 300,000 compounds, 0.57% hits; growth inhibition, % (concentration not given with the values); C. albicans CaCi-2 (fluconazole-resistant clinical isolate) + fluconazole, Alamar Blue growth, 48 h;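 active = growth inhibition above about 58% in most replicates, limit read from the data, passing the limit was not always enough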;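 note: all wells also contain fluconazole at 8 µg/ml as a sub-toxic cotreatment; 0% = median of DMSO wells and 100% = median of geldanamycin control wells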
# Rpn11 block: blocks the human proteasome subunit Rpn11; O00487; human 26S proteasome, Ub4-pepOG fluorescence polarization; 20S core pre-blocked with epoxomicin; inhibition, % at 20 µM; 360,000 compounds, 0.59% hits;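 active = inhibition at 20 µM, scaled to each plate's controls, above about 33%, limit read from the data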
# Rin1 Abl conf: Rin1-Abl interaction inhibition confirmation; TR-FRET Rin1-Abl binding, purified proteins; inhibition, % at 7.35 µM; shares compounds with Rin1-Abl PPI inh; 1,300 compounds, 49% hits
# GFP quencher: quenches GFP fluorescence, counter-screen for Rin1-Abl inhibitors; inhibitors/quenchers counterscreen; 1,300 compounds, 8.5% hits; inhibition, % at 6.75 µM; shares compounds with Rin1-Abl PPI inh;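 note: ABL1-eGFP fusion protein alone without its partner RIN1-SBP; 0% = protein with vehicle and 100% = wells lacking protein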
# GFP quench DR: counter-screen for Rin1-Abl inhibitors: GFP quenchers, dose response. shares compounds with Rin1-Abl PPI inh. AID 602182. 230 tested, under 10 active. IC50, µM. GFP fluorescence interference/quenching counterscreen; call rule not given here;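 note: ABL1-eGFP fusion protein alone without its RIN1 binding partner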
# Numbers without * were called inactive; nt = no result shown. Shown are actives, neighbours in structure and some others; about 2.3% of the full set was active somewhere. Cut-off read from the data, not from the text of the source, unless noted: active = inhibition above about 6.5%; inactive = the rest.
SMILES,TPT1 inh,IDE cell inh,IDE cell activ,Rin1-Abl PPI inh,Calb FLC,Rpn11 block,Rin1 Abl conf,GFP quencher,others
Cc1nn(C)c(C(=O)NNC(=S)NCc2ccccc2)c1Cl,nt,nt,5.9,7.3*,-1.4,-1.5,-3.5,0.0,
CCN(C(=O)CN1C(=O)COc2ccc(S(=O)(=O)N3CCOCC3)cc21)c1ccc(OC)cc1,2.9,1.6,3.5,8.2*,30.2,-15.5,10.8*,0.0,
O=c1[nH]n(CC2COC3(CCCCC3)O2)c(=O)c2ccccc12 (stereo not drawn),0.0,6.1,-10.2,34.5*,2.9,-1.5,27.4*,0.1,GFP quench DR=>67.6
Cc1cc(C)c2cc(C#N)c(N3CCCN(S(=O)(=O)c4ccccc4)CC3)nc2c1,1.9,4.8,nt,nt,-8.3,nt,nt,nt,
COc1ccc(-c2csc(C(O)c3ccc(F)cc3)n2)cn1 (stereo not drawn),nt,nt,nt,-4.5,nt,2.5,nt,nt,
Cc1ccc(S(=O)(=O)N2CCOCC2)cc1NC(=O)CN(C)C1CCS(=O)(=O)C1 (stereo not drawn),-0.1,2.5,5.1,0.5,-1.5,-4.7,nt,nt,
COc1ccc2c(c1)sc(=NC(=O)CS(=O)(=O)c1ccc(F)cc1)n2C,1.9,1.6,5.3,-1.4,-3.4,-6.0,nt,nt,
Oc1ccc(/C=N/N=C/c2ccc(O)c(O)c2)cc1O,-2.3,0.9,-4.3,23.5*,-2.6,1.1,56.8*,16.2*,
O=S(=O)(c1cccc(-n2cnnn2)c1)N1CCOCC1,-0.1,-2.3,3.2,8.9*,-4.6,-0.4,-0.5,-3.1,
Cc1cc(C)c2c(c1)SC1=NC(c3ccccc3)(C(F)(F)F)NC(=O)N12 (stereo not drawn),2.7,-1.1,6.2,7.0*,21.3,-7.3,1.9,-1.0,
CN(/N=C/c1ccccc1Cl)c1ncc(Cl)cc1C(F)(F)F,0.7,0.4,5.8,-0.1,4.2,-4.9,nt,nt,
O=C(Cc1ccc(Br)cc1)Nc1ccc(S(=O)(=O)Nc2ncccn2)cc1,2.2,1.2,0.3,1.1,15.0,6.8,nt,nt,
Cn1c(=O)c2[nH]c(CCCCCCCc3nc4ccccc4[nH]3)nc2n(C)c1=O,nt,nt,4.6,3.5,nt,-3.2,nt,nt,
O=C(c1ccoc1)N1CCC2(CC1)Oc1ccc(F)cc1C(=O)C21CC(c2cccnc2)=NO1 (stereo not drawn),-1.9,0.2,-0.1,1.6,51.0,-20.3,nt,nt,
Oc1ccc(/C=N/N2CCOCC2)c(O)c1O,-6.5,-0.5,-4.8,30.4*,26.2,-6.9,33.0*,6.5,GFP quench DR=>67.6
N#Cc1ccc(NC(=O)CSc2nc3[nH]c(=O)cc(O)c3s2)cc1,nt,5.9,4.5,4.7,nt,8.1,nt,nt,
CN(C)c1ccc(/C=C(\NC(=O)c2ccccc2)C(=O)NCCCN2CCOCC2)cc1,18.5,-1.1,4.1,-4.3,-7.6,17.3,nt,nt,
NCCNC(=O)Cc1ccc(NC(=O)Cc2ccc(Nc3ncnc4c3ncn4[C@@H]3O[C@H](CO)[C@@H](O)[C@H]3O)cc2)cc1,-2.4,6.1,-8.4,16.2*,nt,-2.3,27.7*,-1.9,
CC1(C)C(=O)OC(c2cccn2-c2ccc([N+](=O)[O-])cc2)C2(CCCCC2)C1=O (stereo not drawn),-1.8,2.3,-0.8,-2.4,32.5,-4.2,nt,nt,
Cc1sc2ncn(CC(=O)NCC(=O)N3CCN(c4ccccc4F)CC3)c(=O)c2c1C,-2.8,5.3,0.8,25.7*,26.4,-1.1,-0.1,-5.8,
Cn1c(=O)c2c(nc(-n3ccnc3)n2Cc2ccccc2)n(C)c1=O,-3.2,3.2,-4.4,14.8*,20.3,-0.3,12.9*,1.4,
